Assay outcomes from PubChem BioAssay.
A selection: hits, their analogues and other compounds. The true share with any hit is near 19%.
HT1080NT lethal: kills 2HG-producing HT-1080-NT fibrosarcoma cells; HT-1080-NT fibrosarcoma viability, CellTiter-Glo ATP luminescence, 48 h; Potency, µM (highest dose often 46.1 µM), inactives show top-dose activity, negative = less viability, hits mostly cytotoxic; AID 686970; 360,000 tested, 1.6% active;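 further: NT is the 2HG producing partner of a matched IDH1 knockdown line; potency means the concentration at half of the fitted maximal effect; 0% = DMSO-treated cells and -100% = media-only wells without cells; nearly all actives have a fitted effect of over 55% in size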
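HT-1080-NT fibrosarcoma cells (2HG-overproducing), 750 cells/well in RPMI with 5% FBS, dosed after 2 h and incubated 48 h at 37C. CellTiter-Glo luminescence normalized to DMSO and no-cell wells; concentration-response curves fitted and classed.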
DT40 TDP1 no CPT: qHTS for Inhibitors of human tyrosyl-DNA phosphodiesterase 1 (TDP1): qHTS in cells in absence of CPT; 420,000 tested, 15% active; Potency, µM (doses to about 46.2 µM), for inactives: top-dose activity change, negative = growth inhibition, actives largely listed as inhibitors; DT40 Tdp1-/- hTDP1 cells, no CPT, ATP luminescence, 48 h; AID 686978, 2013; further: potency means the concentration at half of the fitted maximal effect; nearly all actives have a fitted effect of over 55% in size
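Seeded 400 DT40-hTDP1 cells/well (vehicle DMSO, no 20 nM CPT); pinned compounds; ≥48 hr at 37 °C; CellTiter-Glo luminescence as viability measure.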
ELG1 repair inh: blocks ELG1-dependent DNA repair in HEK293T cells. 330,000 tested, 2.3% active. Potency, µM (highest dose often 46.1 µM), for inactives: at the highest dose activity change, negative = inhibition, most hits filed as inhibitors. HEK293T ELG1-luciferase reporter, luminescence, 16 h; DNA damage induced by 5-fluorouridine; further: potency means the concentration at half of the fitted maximal effect; nearly all actives have a fitted effect of over 55% in size
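In this reporter screen, reduction of luminescence relative to DMSO vehicle indicated activity. Compounds and 5-fluorouridine were added together to 2,000 cells per well, incubated for 16 hr at 37 °C, then developed with ONE-Glo.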
TDP1 cell CPT: growth inhibition of DT40 Tdp1-/-;hTDP1 cells with camptothecin (screen for TDP1 inhibitors); chicken DT40 Tdp1-/-;hTDP1 cells + 20 nM CPT, ATP luminescence, 48 h; Potency, µM (doses to about 46.2 µM), inactives show top-dose activity change, negative = growth inhibition, actives largely listed as inhibitors; 420,000 tested, 12% active; further: potency means the concentration at half of the fitted maximal effect; nearly all actives have a fitted effect of over 55% in size
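Cell growth measured by CellTiter-Glo luminescence after a minimum 48 h, 37 C compound exposure with 20 nM CPT in Tdp1-knockout DT40 cells stably expressing hTDP1, seeded 400/well; qHTS titration format.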
HT1080 IDH1KD tx: kills HT-1080 cells with IDH1 knockdown; HT-1080 IDH1 knockdown viability, ATP luminescence, 48 h; 360,000 tested, 2% active; Potency, µM (titrated, usually from 46.1 µM), without a hit: at the highest dose activity, negative = toxicity, actives largely listed as cytotoxic; AID 686971;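 further: potency means the concentration at half of the fitted maximal effect; 0% = DMSO wells and -100% = cell-free medium wells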
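Cytotoxicity counter-line: IDH1KD HT-1080, 48 h, CellTiter-Glo. Curves classed by r2, magnitude and activity.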
IL-1B inflam inh: blocks inflammasome-driven IL-1 beta release. THP-1 LPS/ATP IL-1B secretion, AlphaLISA, 16 h; stronger effect = lower value. activity change, % at 57.5 µM. 360,000 tested, 4.7% active; in the data active means activity change below about -50%; inconclusive means mostly about -30% to -49%
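THP-1 cells pretreated 1 hr with compounds (up to 57.5 uM final), then stimulated with LPS (250 ng/mL final) plus ATP (1.25 mM final); secreted IL-1B measured by AlphaLISA after 16 hr, decreased signal indicating inhibition.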
Starred values were filed as active, the others as inactive; ? = inconclusive; nt = no result shown; [ ] = dose if it differs, or a comment. Unless noted, the call rests on the fitted dose curve; in most records, active means well fitted curve in the direction sought with a large enough effect; inconclusive means small, poorly fitted or top-dose-only effect, or another doubt; inactive means no such curve, though single readings can be large; an effect the other way counts as inactive or inconclusive. Unless noted, on the % scale 0 is the no-effect control and ±100 the full control effect.

SMILES	HT1080NT lethal	DT40 TDP1 no CPT	ELG1 repair inh	TDP1 cell CPT	HT1080 IDH1KD tx	IL-1B inflam inh
COc1ccc(-c2csc(C(NC(C)=O)c3cccc(F)c3)n2)cn1 (centres undefined)	19%	?	nt	15µM*	29%	-16
Clc1ccc(OCCOCCN2CCCCC2)c(Br)c1	10%	3%	9%	-4%	5%	0
CCOC(=O)N1CCC(NC(=O)C2CCCN(C(=O)c3cc4sccc4n3C)C2)CC1 (centres undefined)	8%	?	?	-19%	1%	6
CCCN1C(=O)/C(=C\C=C2\N(CC)c3ccccc3C2(C)C)SC1=S	0%	13µM*	-5%	16µM*	4%	6
Cc1nn(-c2ccc(Cl)cc2)c(NC(=O)C(C)C)c(-c2ccccc2)c1=O	0%	0%	7%	14%	1%	13
O=C(Nc1ccc(Br)cn1)c1ccc2ccccc2c1	-7%	15µM*	?	?	-15%	22
CCCn1cnc2c(Sc3c([N+](=O)[O-])ncn3C)nc(N)nc21	-4%	?	nt	-26%	-8%	-54*
Cc1nn2c(NCCOCCO)c3c(nc2c1-c1ccccc1)CCCC3	-10%	?	-1%	-13%	-1%	?
CCCCOc1ccc(/C=C(\C#N)C(=O)NC2CC2)cc1	1%	29µM*	nt	?	15%	-17
CCc1ccc(-c2nc3cc(NC(=O)c4cc5ccccc5cc4OC)ccc3o2)cc1	nt	13µM*	nt	?	nt	nt
COc1ccc(N2CCN(C(CNC(=O)C(=O)NCc3ccc4c(c3)OCO4)c3ccco3)CC2)cc1 (centres undefined)	-5%	-27%	7.3µM*	?	-8%	21
COc1cc2c(NC3CCN(C)CC3)nc(N3CCCCC3)nc2cc1OCCCN(C)C	nt	10µM*	nt	4µM*	nt	nt
Cc1ccc(C(=O)NNc2ncnc3c2cnn3C)cc1	15%	-6%	19%	4%	1%	6
COc1ccc(N2CC(NC(=O)Cc3cccs3)CC2=O)cc1OC (centres undefined)	nt	0%	nt	-11%	nt	nt
CN(C)/C=C/C(=O)c1ccc2noc(-c3ccc(F)cc3)c2c1	-11%	?	8.2µM*	?	-20%	?
CN(C)CCN(C(=O)c1ccc(S(=O)(=O)N(C)c2ccccc2)cc1)c1nc2cc3c(cc2s1)OCCO3	28%	?	?	-13%	14%	7
CCN1C(=O)[C@@H]2[C@@H](c3ccc(-c4ccc5c(c4)OCO5)cc3)N3CCCC[C@@]3(C(=O)OC)[C@@H]2C1=O	0%	21µM*	?	15µM*	3%	-3
CC(C)=C1C2C=CC1C1C(=O)N(c3ccc4c(c3)OCO4)C(=O)C21 (centres undefined)	-4%	21µM*	11%	?	1%	6
COc1ccc(C2(C(=O)NCCc3ccccc3)CCCC2)cc1OC	15%	21%	-19%	-22%	1%	13
NS(=O)(=O)c1cccc(NC(=O)CCC(=O)c2cccs2)c1	12%	-10%	?	-21%	15%	42
CCOC(=O)c1c(S(=O)(=O)N2CCCC(C(=O)N3CCN(c4ccccc4)CC3)C2)c(C)n(C)c1C (centres undefined)	nt	?	nt	15µM*	nt	nt
COc1cc(NC(=O)c2nnn(Cc3ccc(F)cc3)c2N)cc(OC)c1	nt	-25%	nt	?	nt	nt
CN1C(=O)c2ccccc2Sc2ccc(NC(=O)N3CCN(c4cccc(Cl)c4)CC3)cc21	nt	5.2µM*	nt	7.3µM*	nt	nt
COc1ccc(Cl)cc1/C=C/c1ccc2cccc(O)c2n1	?	?	?	21µM*	?	93
CCn1cc(/C=C(\NC(=O)c2ccccc2)C(=O)NCCCN2CCOCC2)c2ccccc21	-3%	14%	-1%	-8%	11%	?
SMILES	HT1080NT lethal	DT40 TDP1 no CPT	ELG1 repair inh	TDP1 cell CPT	HT1080 IDH1KD tx	IL-1B inflam inh
CC(=O)Nc1nc2c(F)cccc2s1	5%	-6%	nt	36%	6%	15
CC1(c2nnnn2-c2ccc3c(c2)OCCO3)CCC(=O)N1Cc1ccc(F)cc1 (centres undefined)	17%	-17%	nt	0%	4%	0
Cc1cccc(N2CCN(C(=O)c3ccc(Cl)c(NC4=NC5CS(=O)(=O)CC5S4)c3)CC2C)c1 (centres undefined)	-1%	?	-20%	?	-6%	7
COc1ccc(-c2oc3cc(O[C@@H]4OC(CO)C(O)C(O)C4O)c(OC)c(O)c3c(=O)c2OC)cc1O (some centres undefined)	nt	15µM*	nt	?	nt	nt
CN(CCCC(=O)NCCc1ccccc1)S(=O)(=O)c1ccc([N+](=O)[O-])cc1	-14%	-18%	-14%	5%	0%	16
CC(C)(C)C1CCC(=O)N(CCC#N)CC1 (centres undefined)	13%	4%	2%	-10%	9%	-4
O=C(c1cnn2c(C(F)(F)F)cc(-c3ccco3)nc12)N1CCCCCC1	-25%	-21%	0%	?	-12%	12
c1ccc(CNc2nc(-c3cccs3)nc3ccccc23)cc1	?	?	8%	?	18µM*	nt
COc1ccc(S(=O)(=O)N(C)C)cc1NC(=O)CCNC(=O)c1ccccc1OC	-1%	-26%	-14%	0%	6%	17
Cc1ccc(N2C(=O)C(CN3CCOCC3)C2c2ccccc2)cc1 (centres undefined)	2%	15µM*	?	?	-3%	28
C/C(=N\NC(=O)c1nnn(-c2nonc2N)c1CN(C)c1ccccc1)c1ccccc1O	?	6.5µM*	?	8.2µM*	?	93
COc1ccc(C(=O)NC(=S)Nc2ccc(CN3CCOCC3)cc2)cc1	?	?	-20%	?	?	nt
Nc1[nH]c(C(=O)c2ccccc2)c(-c2cccnc2)c1C(=O)NCCc1ccc(Cl)cc1Cl	-14%	?	nt	?	-10%	-3
Cc1cc2ccccn2c1C(=O)c1cc([N+](=O)[O-])cc([N+](=O)[O-])c1	-4%	-23%	?	-20%	-2%	42
C[C@@H]1[C@H](c2ccccc2)OCCS(=O)(=O)N1Cc1cccc(C(F)(F)F)c1	nt	18µM*	nt	?	nt	nt
Cn1nc(C(C)(C)C)c([N+](=O)[O-])c1C(=O)Nc1ccc(Br)cc1	?	23µM*	?	?	-26%	-29
